This passage reports inhibition results from PubChem BioAssay AID488966 (Southern Research Specialized Biocontainment Screening …, 2010).

The whole screen tested about 340,000 compounds, of which about 55 (0.02%) were called active. Not all results are given here. Results with a measured potency or affinity are listed apart. Unmarked numbers belong to inactive results.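 Rule for the calls: active = phage lysis inhibition, versus mean bacterial control, above a set limit; inconclusive = no clear call, values can overlap the other calls; inactive = the rest.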

The assay in a line: inhibition of K1F phage lysis, E. coli UTI89, bacterial capsule biogenesis inhibitors, alamar blue (AID 488966).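 Note: capsule biogenesis inhibitors block K1F phage lysis so surviving cells raise fluorescence; higher fluorescence means more inhibition of phage lysis.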 To be noted: 2 h; inhibition: at 100 µM, stronger effect = higher value unless noted; series mostly up to 300 µM. In general terms: The colour change of resazurin is a common sign of viable cells or microbes.
For the compound `Cc1cc(C)c2c3c(oc2n1)C(=O)N(c1cccc(Cl)c1)CC(=O)N3`, the inhibition (commonly the relative decrease from the control value, in per cent) was 0.63%.

For `Cc1cc(C)n(CC(=O)NCc2ccccc2)c(=O)c1C#N`, the inhibition is 0.26%.

For `COc1ccc2c(c1)C1=C(CC2)C(c2ccc(C)cc2)NC(=S)N1` (centres undefined), the inhibition was -0.41%.

Consider `CCCNC(=O)C(=O)Nc1ccc2c(c1)N(S(=O)(=O)c1cccs1)CCC2`, for which the inhibition was 1.18% [at 50 µM, stronger effect = higher value].

As for `COc1ccc(C(=O)OCC(=O)NC(C)CCc2ccccc2)cc1OC` (centres undefined), the inhibition was -0.14%.

With `CCOc1ccc(C(=O)C(CCC(CN(C)C)C(=O)c2ccc(OCC)cc2)CN(C)C)cc1` (centres undefined), the inhibition was 0.87%.

As to `CCOC(=O)c1c(C)n(C)c2cc(-c3ccc(F)cc3)c(O)cc12`, the inhibition is 7.65%.

For the compound `N=c1n(CCN2CCCCC2)c2ccccc2n1CC(O)c1cccc(Br)c1` (centres undefined), the inhibition entry was “inactive”.

On to `N=C1/C(=C\c2ccc(SCc3ccco3)o2)C(=O)N=C2SC=NN12`, for which the inhibition entry was “inactive”.

With `CCCn1nc(-c2nnc(-c3ccc(C)c(C)c3)o2)c2ccccc2c1=O`, the inhibition was 0.05%.

Regarding `Cc1ccccc1C(=O)N=c1ccn(-c2nc3ccccc3nc2NS(=O)(=O)c2ccccc2)cc1`, the inhibition was 0.1%.

Turning to `O=C(Nc1ccncc1)Nc1cccc(F)c1`, the inhibition was 0.13%.

Regarding `Clc1ccc(-n2nnnc2-c2cnc3ccc(Cl)cc3c2-c2ccccc2)cc1`, the inhibition is 0.85%.

As for `Cc1ccc(CC(NC(=O)c2ccccc2)C(=O)NC(CC(C)C)C(=O)O)cc1` (centres undefined), the inhibition is 0.84%.

For the compound `Cc1ccc(NC(=O)N/C=C/c2ccco2)cc1`, the inhibition is -0.09%.

Take `O=C(COC(=O)c1ccccn1)Nc1ncc(C(F)(F)F)cc1Cl`: the inhibition is 1.67%.

`Clc1ccc(-c2ccc(/C=N/Nc3nncc(-c4ccccc4)n3)o2)cc1`: the inhibition is 0.65%.

On to `O=S(=O)(c1ccc(S(=O)(=O)N(Cc2ccco2)Cc2ccccc2Cl)cc1)N1CCCC1`, for which the inhibition is 0.31%.

For `COc1ccc(C(CNC(=O)c2cncc(Br)c2)N(C)C)cc1` (centres undefined), the inhibition is -0.11%.

For `COc1ccc(NC(=O)CN2C(=O)/C(=C3\SC(=S)N(CCC(=O)O)C3=O)c3ccccc32)cc1`, the inhibition was 1.3% [at 50 µM, stronger effect = higher value].

Turning to `COC(=O)/C=C/C(=O)Nc1ccc(O)c(Cl)c1`, the inhibition is -2.78%.

On to `Cc1noc(/C=C/c2ccco2)c1S(=O)(=O)N1CCC(C(=O)NCc2ccco2)CC1`, for which the inhibition is 0.57%.

As for `Cc1cc(OC(=O)c2cccs2)ccc1C(C)C`, the inhibition was -0.04%.

`Cc1ccc(N2C(=O)C3C4CCC(O4)C3C2=O)c(OC(F)F)c1` (centres undefined): the inhibition is 2% [at 50 µM, stronger effect = higher value].

As for `COc1cc2cc(C(=O)NCCc3ccccc3)[nH]c2cc1OC`, the inhibition was -0.295% [at 50 µM, stronger effect = higher value].

As for `C=CCn1c(C)nnc1SCC(=O)c1[nH]c(C)c(C(C)=O)c1C`, the inhibition is -0.26%.

On to `CC(C)/C=C1\CCc2c([nH]c3ccccc23)C1=O`, for which the inhibition is 0%.

Regarding `Cc1ccc(C)c(S(=O)(=O)N2CCCCC2CCNC(=O)C(=O)NCc2ccccc2)c1` (centres undefined), the inhibition is 0.87% [at 50 µM, stronger effect = higher value].

In the case of `CCN(CC)c1ccc(C(=C2C=CC(=[N+](CC)CC)C=C2)c2ccc(S(=O)(=O)O)cc2S(=O)(=O)[O-])cc1`, the inhibition was -0.79% [at 50 µM, stronger effect = higher value].

`CC1Cc2ccccc2N1C(=O)COC(=O)CSc1ccc(F)cc1` (centres undefined): the inhibition was 0.27% [at 50 µM, stronger effect = higher value].

In the case of `NC(N)=N/N=C/c1ccc(OCc2ccccc2)c(OCc2ccccc2)c1`, the inhibition is 1.28%.

As to `COc1ccc(NC(=O)CN(C)C(=O)c2ccccc2OCC(=O)Nc2cccc(C(F)(F)F)c2)cc1`, the inhibition is 1.88% [at 50 µM, stronger effect = higher value].

Take `COc1ccc(-c2c(C)oc3c(CN4CCOCC4)c(O)ccc3c2=O)cc1`: the inhibition is 0.06%.

With `Cc1occc1C(=O)NNC(=O)CN1C(=O)NC2(CCCCC2)C1=O`, the inhibition is 1% [at 50 µM, stronger effect = higher value].

Turning to `Cc1ccccc1OCC(=O)Nc1ccc(C(=O)Nc2ccccc2C(=O)O)cc1`, the inhibition was 0.645% [at 50 µM, stronger effect = higher value].

Consider `Cc1ccccc1NC(=O)CCN1CCN(C)CC1`, for which the inhibition is -0.19%.

In the case of `COc1ccc(C(=O)NNC(=O)CCc2nc3ccccc3c(=O)[nH]2)cc1`, the inhibition is -0.85%.

Turning to `O=C(CSc1nnc(CNC(=O)c2ccco2)o1)Nc1nc2ccccc2s1`, the inhibition was 0.07%.

For the compound `C/C(=N\NC(=S)NCCc1ccccc1)c1ccc(C#N)cc1`, the inhibition is 0.17%.

For the compound `CCC1(CC)C(=O)NC(=O)NC1=NCCc1c[nH]c2ccccc12`, the inhibition is 8.91%.

Turning to `CCSc1ccccc1C(=O)Nc1ccc([N+](=O)[O-])cc1OC`, the inhibition is -0.1%.

Regarding `O=C1CCCN1C(=O)CSc1ccc2ccccc2n1`, the inhibition is 0.65% [at 50 µM, stronger effect = higher value].

As to `COc1ccc2c(=O)c(-c3ccc(C)cc3)c(-c3ccccc3)oc2c1`, the inhibition is 0.1%.

With `Cc1cc2oc3c(c(=O)c2cc1C)C(c1ccc(F)cc1)N(CCCN1CCOCC1)C3=O` (centres undefined), the inhibition was 10.1%.

Consider `Cc1cc2oc3c(c(=O)c2cc1C)C(c1ccc(C(C)C)cc1)N(CCCN1CCOCC1)C3=O` (centres undefined), for which the inhibition was 10.9%.

`CC(=O)c1ccc(C(C)(C)c2ccc(C(C)=O)s2)s1`: the inhibition was 1.04%.

Turning to `O=C(CSc1nc2ccc(Cl)cc2[nH]1)NCCc1ccc(Cl)cc1`, the inhibition was 0.86%.

With `COc1ccc(C(=O)Nc2ccc3c(c2)nc(CCNC(C)=O)n3C)cc1`, the inhibition was 5.13%.

With `CC(C)Oc1ccc(C2c3c(oc4ccccc4c3=O)C(=O)N2CCCN2CCOCC2)cc1` (centres undefined), the inhibition is 7.09%.

With `CC(OC(=O)CCCN1C(=O)c2ccccc2C1=O)C(=O)Nc1ncc(Cl)cc1Cl` (centres undefined), the inhibition was 0.75%.

Regarding `CN(C)C1=NC[C@H](Cc2ccccc2)N1CC1CCCC1`, the inhibition is 6.41%.

For the compound `Cc1ccccc1NC(=O)NCCCN1CCN(C)CC1`, the inhibition was -0.845% [at 50 µM, stronger effect = higher value].

As for `N=c1n(CCN2CCCCC2)c2ccccc2n1CC(O)c1ccc(Cl)c(Cl)c1` (centres undefined), the inhibition was -4.43%.

As for `CCN(CC)c1ccc2c(O)cc(=O)oc2c1`, the inhibition was 0.26%.

For `COc1ccc2nc(NC(C)=O)sc2c1`, the inhibition is 0.03%.

Take `O=C(c1cc2ccccc2o1)N1CCN(c2ccccn2)CC1`: the inhibition was 0.07%.

Consider `COc1cc(CCC(=O)NCC2CCCO2)cc(OC)c1OC` (centres undefined), for which the inhibition is 0.13%.

In the case of `Cc1ccc(C(C)(C)C)cc1S(=O)(=O)Nc1cccc(C(=O)N2CCN(c3ccccn3)CC2)c1`, the inhibition was -1.06% [at 50 µM, stronger effect = higher value].

As to `CC(C)N(Cc1ccccc1)C(=O)CN1C(=O)NC2(CCCC2)C1=O`, the inhibition was 1.04% [at 50 µM, stronger effect = higher value].

With `Cc1ccc(NC(=O)CN(C)C(=O)Cn2nnc(-c3ccccc3C)n2)cc1`, the inhibition is -2.28%.

For `O=Nc1ccc(NOC(=O)c2ccccc2)cc1`, the inhibition was 0.94% [at 50 µM, stronger effect = higher value].

Regarding `O=C(CCc1ccccc1)N=C1SC2CS(=O)(=O)CC2N1c1ccc(F)cc1` (centres undefined), the inhibition was 0.07%.

On to `CCOC(=O)C(Cc1ccc(O)cc1)NC(=O)CNC(=O)C(CC(C)C)NC(=O)OC(C)(C)C` (centres undefined), for which the inhibition was 4.94%.

Take `Cc1c(NC(=S)NC(=O)c2cccc([N+](=O)[O-])c2)c(=O)n(-c2ccccc2)n1C`: the inhibition is -0.17%.

As to `CCC(CC)NC(=O)c1cc(OC)c(OC)cc1[N+](=O)[O-]`, the inhibition was 0.4%.

For the compound `Cc1ccc(C(=O)ONc2ccc(N=NC(=O)c3ccccc3O)cc2)cc1`, the inhibition is -1.4%.

On to `COC(=O)c1cc(OC)c(OC)cc1NC(=O)CN1CCOCC1`, for which the inhibition was 1.47%.

As to `COc1cc(/C=N/O)ccc1OCc1ccccc1Cl`, the inhibition is 2.6%.

As for `COc1cccc(-c2c(C(=O)N/N=C(\C)c3cccs3)nnn2-c2nonc2N)c1`, the inhibition was 0.38%.

With `CCOCCCNC(=O)CCc1ccc(S(=O)(=O)Nc2ccc(C)cc2)cc1`, the inhibition was -0.65%.

As to `Cc1ccccc1CN1CCN(CCCc2ccccc2)C(CCO)C1` (centres undefined), the inhibition is 0.26%.

`O=C(C1CCCO1)N1CCN(S(=O)(=O)c2ccc(F)cc2)CC1` (centres undefined): the inhibition was -0.11% [at 50 µM, stronger effect = higher value].

Take `Cc1ccc2nc(C3CCCN3Cc3nc(CCC(C)C)no3)[nH]c2c1` (centres undefined): the inhibition was 0.57%.

As for `COc1cccc(C(=O)Nc2ncc3c(n2)CC(C)CC3=O)c1` (centres undefined), the inhibition is 0.02%.

Turning to `Cc1ccc(S(=O)(=O)c2c(C)cc(C)nc2Oc2cccc(C)c2C)cc1`, the inhibition is 1.5%.

In the case of `CCC(=O)N1c2ccc(S(=O)(=O)N3CCCCC3)cc2CC1C` (centres undefined), the inhibition is 0.16%.

As to `Cc1ccc(Sc2ncccc2C(=O)NCc2cc([N+](=O)[O-])ccc2O)c(C)c1`, the inhibition entry is “inactive”.

For the compound `COc1ccc2cc(C(=O)NCCCN3CCCC3=O)[nH]c2c1`, the inhibition was 0.11%.

As to `COc1cc(/C=N/N=C(N)N)ccc1OCc1ccc(Cl)cc1`, the inhibition is 1.12%.

In the case of `CN(C(=O)Cn1c(=O)oc2cc(S(=O)(=O)N3CCCC3)ccc21)C1CCCCC1`, the inhibition is 0.1%.

Consider `CCOC(=O)C1CCCN(c2c(NCCCN(C)Cc3ccccc3)c(=O)c2=O)C1` (centres undefined), for which the inhibition was 2.34%.

Take `COc1cc(OC)c(OC)cc1CN(C)CC1CCCN(CCc2ccccc2F)C1` (centres undefined): the inhibition is 0.88%.

For `Cc1cc(C)c2sc(NNC(=O)C3COc4ccccc4O3)nc2c1` (centres undefined), the inhibition was 3.07%.

Turning to `Cc1ccc2nc(SCC(=O)Nc3ccccc3N3CCOCC3)c(C#N)cc2c1`, the inhibition is -1.09%.
